High-throughput results deposited in PubChem by National Center for Advancing Translational Sciences (NCATS).
In the library only some 0.92% were active in any assay of this set; here they are far more common.
BLM helicase inh: inhibitors of human Bloom syndrome helicase BLM. P54132. recombinant BLM DNA unwinding, fluorescence dequenching. Potency, µM (highest dose often 56.1 µM), for the others: at the highest dose activity change, negative = inhibition, most hits filed as inhibitors. 350,000 compounds, 0.2% hits;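 also: plate controls were vehicle for no effect and no enzyme for full effect; nearly all actives have a fitted effect of over 35% in size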
FEN1 inh: inhibitors of human flap endonuclease 1; P39748; Recombinant FEN1 flap cleavage, fluorescence, 15 min; Potency, µM (series often up to 114 µM), for inactives: top-dose activity change, negative = inhibition, hits mostly inhibitors; 390,000 compounds, 0.35% hits; also: nearly all actives have a fitted effect of over 65% in size
Target sequence (P39748 whole entry, looked up): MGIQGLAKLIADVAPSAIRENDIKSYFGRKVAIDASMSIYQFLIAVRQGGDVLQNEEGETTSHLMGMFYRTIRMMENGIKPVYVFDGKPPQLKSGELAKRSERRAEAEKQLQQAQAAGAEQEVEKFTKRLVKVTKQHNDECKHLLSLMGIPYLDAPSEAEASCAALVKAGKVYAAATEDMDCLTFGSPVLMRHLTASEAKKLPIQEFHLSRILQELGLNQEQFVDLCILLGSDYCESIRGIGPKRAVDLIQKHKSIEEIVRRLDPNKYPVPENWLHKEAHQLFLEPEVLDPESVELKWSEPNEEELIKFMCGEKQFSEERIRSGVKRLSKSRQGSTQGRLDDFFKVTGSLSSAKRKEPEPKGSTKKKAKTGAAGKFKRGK
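In this screen, 50 nM flap DNA substrate was added to 10 nM FEN1 pretreated with compound for 15 min at room temperature; cleavage was followed with reads at 0 and 15 min, and Hill fitting gave concentration–response parameters.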
RECQ1 inh-1: blocks DNA unwinding by human RECQ1. P46063. RECQ1 DNA unwinding, red fluorescence kinetic read. Potency, µM (highest dose often 57.3 µM), for the others: at the highest dose activity, negative = inhibition, actives largely listed as inhibitors. 240,000 compounds, 0.54% hits;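 also: plate controls were vehicle for no effect and no enzyme for full effect; nearly all actives have a fitted effect of over 30% in size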
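RECQ1T1 50 nM; forked duplex (20 bp + 30-nt ss tails) 200 nM, ATP 2 mM final; pH 8.0, 2 mM MgCl2, 2.5 ug/ml poly(dI-dC); 15 min compound preincubation; discontinuous kinetic read over 2 h at RT.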
TDP1 block: inhibitors of human tyrosyl-DNA phosphodiesterase TDP1; recombinant TDP1, AlphaScreen DNA substrate cleavage; Potency, µM (top dose mostly 130 µM), without a hit: top-dose activity change, negative = inhibition, hits mostly inhibitors; 350,000 compounds, 0.28% hits; also: nearly all actives have a fitted effect of over 40% in size
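Signal: AlphaScreen proximity between streptavidin donor and anti-FITC acceptor beads on intact substrate. Reaction: Tdp1 1 nM, substrate 15 nM final, 5 min RT after 15 min compound preincubation.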
APE1 inh-1: blocks human APE1 abasic DNA cleavage; AID 2517; Potency, µM (top dose mostly 65.8 µM), for inactives: at the top dose activity change, negative = inhibition, actives largely listed as inhibitors; 350,000 compounds, 0.35% hits; P27695; recombinant APE1, TAMRA/BHQ-2 abasic DNA cleavage fluorescence;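 also: plate controls were vehicle for no effect and reference inhibitor for full effect; nearly all actives have a fitted effect of over 55% in size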
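APE1 at 0.75 nM final was preincubated with compound 15 min at room temperature, then 50 nM double-stranded THF abasic-site substrate (5'-TAMRA/3'-BHQ-2) was added. Fluorescence (ex 525/em 598 nm) was read kinetically; third-minus-first read gave activity.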
DNA dye displace: displaces fluorescent dye from DNA, flagging APE1 artifacts. DNA fluorescent dye displacement counterscreen, fluorescence. 480 compounds, 7% hits. shares compounds with APE1 inh-1. Potency, µM (series often up to 28.5 µM), for the others: at the top dose activity change, negative = inhibition, most hits filed as inhibitors;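 also: loss of thiazole orange fluorescence as the dye is displaced from duplex DNA; 0% = ThO with dsDNA and no compound and -100% = ThO without dsDNA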
EndoIV counter: Endo IV (E. coli) inhibition counter-screen; shares compounds with APE1 inh-1; 560 compounds, 4% hits; E. coli Endo IV, fluorogenic AP-site DNA cleavage; Potency, µM (series often up to 27.1 µM), inactives show at the top dose activity change, negative = inhibition, actives largely listed as inhibitors; AID 2565;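 also: plate controls were uninhibited enzyme wells for no effect and no enzyme buffer wells for full effect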
APE1 inh-2: APE1 (human) endonuclease inhibition, confirmation; purified APE1, fluorogenic abasic-site DNA cleavage; AID 2572; shares compounds with APE1 inh-1; Potency, µM (series often up to 57.1 µM), for the others: at the highest dose activity change, negative = inhibition, hits mostly inhibitors; 750 compounds, 44% hits; also: nearly all actives have a fitted effect of over 30% in size
APE1 FP: APE1 (human) DNA binding inhibition, fluorescence polarization; shares compounds with APE1 inh-1; APE1 binding to TAMRA-labelled double-stranded DNA, fluorescence polarization displacement; Potency, µM (highest dose often 28.5 µM), without a hit: top-dose activity, negative = inhibition, most hits filed as inhibitors; 480 compounds, 7% hits
RECQ1 conf: confirmation of human RECQ1 helicase inhibitors; shares compounds with RECQ1 inh-1; 610 compounds, 28% hits; Potency, µM (highest dose often 229 µM), without a hit: at the top dose activity change, negative = inhibition, actives largely listed as inhibitors; RECQ1 helicase DNA unwinding, fluorescence; also: nearly all actives have a fitted effect of over 45% in size
RECQ1 ADP FP: counter-screen for RECQ1 inhibitors: ADP displacement; shares compounds with RECQ1 inh-1; ADP fluorescence polarization displacement counterscreen; Potency, µM (top dose mostly 228 µM), for inactives: at the top dose activity change, negative = inhibition, hits mostly inhibitors; 530 compounds, 27% hits; also: nearly all actives have a fitted effect of over 45% in size
RECQ1 inh-2: RECQ1 helicase inhibition confirmed, round 2 | shares compounds with RECQ1 inh-1 | recombinant RECQ1 DNA unwinding, red fluorescence | Potency, µM (series often up to 119 µM), inactives show at the highest dose activity, negative = inhibition, actives largely listed as inhibitors | 1,100 compounds, 15% hits | AID 504841; also: nearly all actives have a fitted effect of over 50% in size
Starred values were filed as active, the others as inactive; i = inactive; ? = inconclusive; / = not tested or not shown; [ ] = dose if it differs, or a comment. Calls follow the shape of the dose curve; as a rule, active = well fitted curve in the direction sought with a large enough effect; inconclusive = small, poorly fitted or top-dose-only effect, or another doubt; inactive = no such curve, though single readings can be large; an effect the other way counts as inactive or inconclusive. Unless noted, % is scaled to controls: 0 for no effect and ±100 for the full control effect; potency is read from the fitted curve at half-maximal effect.

SMILES | BLM helicase inh | FEN1 inh | RECQ1 inh-1 | TDP1 block | APE1 inh-1 | DNA dye displace | EndoIV counter | APE1 inh-2 | APE1 FP | others
Cc1c(C(=O)O)sc2nc3n(c(=O)c12)CCC3 | 4.2% | -8.2% | ? | 14.1µM* | ? | / | / | ? | / | RECQ1 inh-2=-13.9%
Cc1ccc(NC(=O)c2c3c(nc4ccccc24)CCC3)cc1 | -0.5% | 1.6% | -3.7% | 0.0% | -3.9% | / | / | / | /
CCC1=NN2C(=N)/C(=C\c3cccn3-c3ccc(Cl)cc3)C(=O)N=C2S1 | -13.5% | -0.9% | -3.2% | 2.5% | 1.1% | / | / | / | /
O=C1c2cc(O)cc(O)c2OC[C@@H]1c1ccc(O)c(O)c1 | 0.7% | / | -9.4% | 1.6% | ? | / | / | / | /
O=C(CCCN1C(=O)/C(=C/c2ccco2)SC1=S)Nc1ccccc1C(=O)O | 9.3% | ? | 8.91µM* | / | 20µM* | -9.9% | 119.3% | 12.6µM* | -30.2% | RECQ1 conf=28.2µM*;RECQ1 ADP FP=50.1µM*
CC(C)(C)C1CCC(C(=O)OCC(=O)c2ccc[nH]2)CC1 (configuration not stated) | -11.9% | -23.9% | ? | 2.8% | 10.0% | / | / | / | / | RECQ1 inh-2=-25.4%
O=C(CSc1nnc(-c2ccco2)n1Cc1ccccc1)c1ccc(F)cc1 | -12.7% | -23.7% | ? | -13.5% | 0.8% | / | / | / | / | RECQ1 inh-2=-16.7%
Cc1ccc(NC(=O)CN2C(=O)S/C(=C/c3ccc(-c4cc(C(=O)O)ccc4C)o3)C2=O)cc1C | ? | 35.5µM* | 14.1µM* | / | ? | 149.2% | -3.5% | 7.08µM* | 10µM* | RECQ1 conf=22.4µM*;RECQ1 ADP FP=?;RECQ1 inh-2=?
CCC1=C2CC[C@H]3C(=O)N(c4ccccc4)C(=O)[C@H]3[C@H]2[C@@]2(Cc3ccccc3)C(=NCCOC)OC(=O)N2C1=O | 0.5% | / | -8.2% | 7.5% | -11.1% | / | / | / | /
Cc1ccc(/C=c2/sc3nnc(-c4ccccc4Cl)n3c2=O)o1 | ? | -9.3% | -14.8% | -2.1% | ? | / | / | / | /
O=C(O)C[C@@H]1C(=O)O[C@@H]2C(COC(=O)c3cc(O)c(O)c(O)c3)O[C@@H](OC(=O)c3cc(O)c(O)c(O)c3)[C@@H](OC(=O)c3cc(O)c(O)c4c3[C@H]1[C@H](O)C(=O)O4)[C@H]2OC(=O)c1cc(O)c(O)c(O)c1 (some centres not stated) | 0.1µM* | / | 0.112µM* | / | 0.0089µM* | ? | ? | 0.0022µM* | ? | RECQ1 conf=0.447µM*;RECQ1 ADP FP=31.6µM*
Cc1cc(NS(=O)(=O)c2ccc3c(c2)CCC(=O)N3)ccc1F | / | / | / | 0.9% | / | / | / | / | /
Cc1ccc(/C=c2\sc3nc(-c4ccccc4Br)nn3c2=O)o1 | -20.6% | ? | ? | / | 12.6µM* | ? | 8.0% | -26.4%[24.4 µM] | 13.7% | RECQ1 inh-2=32.4%
